# Results published in PubChem BioAssay (NCI).
# About 83,000 compounds went through this panel and 20% of them were active in at least one assay; those are over-represented in the sample as a whole.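 Growth was measured after 48 h exposure to one concentration of compound in 96-well plates. Values under 10 count as active.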 Unmarked numbers belong to inactive results. The source made the active and inactive calls.
# System: KM12 colon
# Experiment: NCI-60 one-dose screen, 48 h (100 = growth as untreated, 0 = no growth, -100 = all killed)
# Conditions: 10 µM unless noted
# Experimental: Growth inhibition of the KM12 human tumor cell line is measured as a screen for anti-cancer activity. Cells are grown in 96 well plates and exposed to the test compound for 48 hours. Compounds are tested at a single concentration, which is 10^-5 M for most compounds. The reported endpoint is percent growth (GI% or GIPRCNT), where numbers from 0 - 100% represent growth inhibition, and numbers from -100% - 0 represent cell death. For example, a value of 40 represents 60% growth inhibition. A value of 0 means no net growth occurred over the course of the experiment. A value of -40 indicates 40% of cells at the beginning of the experiment died by the end of the experiment. A value of -100 means all cells are dead at the end of the experiment.
# NCI-60 Human Tumor Cell Lines Screen was performed using the standard one-dose NCI protocol, which is described in more detail at https://dtp.cancer.gov/discovery_development/nci-60/default.htm.
# Compounds with GIPRCNT values below 10 were considered active. Activity score was based on GIPRCNT using the following formula: […]
# Score is 0 for GIPRCNT values of 100 or above, 50 for GIPRCNT values of 0, and 100 for GIPRCNT values of -100.
row,Structure (SMILES),growth
1,COc1ccc(C2CC(c3cccc(Nc4ccnc5cc(Cl)ccc45)c3)=NN2c2ccccc2)cc1 (stereo not given),27.1%
2,C#CC[C@@H]1C[C@]2(C)[C@H]3CC=C4[C@H]5[C@@H](C)[C@H](C)CC[C@]5(C(=O)NCCCCCCCCN)CC[C@@]4(C)[C@]3(C)CC[C@H]2C(C)(C)[C@H]1OC(C)=O,0.426% (active)
3,CC(OC(=O)Nc1cccc(Cl)c1)C(=O)O (stereo not given),101%
4,O=C(O)C1[S][Sb]([CH](C(=O)O)[CH](C(=O)O)[Sb]2[S]C(C(=O)O)C(C(=O)O)[S]2)[S]C1C(=O)O (stereo not given),100%
5,O=C(Nc1ccccc1)C(CCCCN1C(=O)c2ccccc2C1=O)N1C(=O)c2ccccc2C1=O (stereo not given),100%
6,Cc1nc2ccc(Nc3nc(Cl)nc(N4CCOCC4)n3)cc2n1Cc1ccccc1,95.8%
7,Cc1ccc2oc(=O)cc(-c3nc4ccc([N+](=O)[O-])cc4[nH]3)c2c1,59.7%
8,CN=C1C=C/C(=N/N=c2/ccn(O)cc2C)C=C1C,109%
9,OC(c1cc(-c2ccc(C(F)(F)F)cc2)nc(-c2ccc(C(F)(F)F)cc2)c1)C1CCCCN1 (stereo not given),-87.7% (active)
10,Cc1cc(C#Cc2ccccc2)ccc1-n1c(/C=C/c2ccc(F)cc2)nc2ccccc2c1=O,62.5%
11,Cc1c(O)c(=O)n(-c2ccccc2)n1C,105%
12,COc1ccccc1NC(=O)OCC12COCN1COC2,107%
13,CC(=O)c1cc(C(=O)c2ccc3c(c2)Sc2ccccc2N3)c2c(C)cccn12,11.8%
14,COc1ccc(/C(=C\c2cc(OC)c(OC)c(OC)c2)C(=O)N2CCCNCC2)cc1,110%
15,NS(=O)(=O)c1ccc(N2N=C(c3ccc(Br)cc3)CC2c2cn(-c3ccccc3)nc2-c2ccc(Cl)cc2)cc1 (stereo not given),74.9%
16,COc1ccc(C(=O)/C=C/c2cn(-c3ccccc3)nc2-c2cccc(Nc3ccnc4cc(Cl)ccc34)c2)cc1,94.9%
17,O=C(CI)NCCNc1cccc2c(S(=O)(=O)O)cccc12,95.7%
18,Cc1ccc(N2C3c4ccccc4N(S(=O)(=O)c4ccc(C)cc4)C2c2ccccc2N3S(=O)(=O)c2ccc(C)cc2)cc1,95.4%
19,CC(=O)c1nn(-c2ccccc2)/c(=N\N=C\c2coc3ccc(F)cc3c2=O)s1,101%
20,CN1CCN(Cc2ccc(NC(=O)c3cncc(C#Cc4cnc5cccnn45)c3)cc2C(F)(F)F)CC1,-12.3% (active)

row,Structure (SMILES),growth
1,Cc1cccc(C(=O)O)n1,110%
2,c1ccc(-c2[nH]c3ccccc3c2-c2ccccc2)cc1,92.4%
3,Nc1nc2c(c3ncccc13)C(c1ccccc1)Cc1ncccc1-2 (stereo not given),50.4%
4,CCCCCCCCCCCCCC(=S)NCCCC[C@H](NC(=O)OCc1ccccc1)C(=O)Nc1ccccc1,25.9%
5,Nc1nc(N)c2cc(CNc3ccc(Cl)c(Cl)c3)ccc2n1,-15.9% (active)
6,Nc1ncnc2c1N=C(c1ccc(F)cc1)CC(c1sc(Cl)nc1Cl)N2 (stereo not given),105%
7,C=C(C)[C@@H]1CC[C@]2(C)[C@H](CC=C3[C@@H]4C[C@](C)(C(=O)N5CCN(C)CC5)CC[C@]4(C)CC[C@]32C)[C@@]1(C)CCC#N,53.6%
8,COc1ccc2[nH]c(C(=O)OCc3ccc4c(Br)cc(Br)c(O)c4n3)cc2c1,-48.6% (active)
9,COc1ccc2c(c1)CCCC21C(=O)Nc2c(Cl)cccc21 (stereo not given),61.3%
10,COc1ccc2[nH]cc(/C=C3\C(=O)Nc4ccccc43)c2c1,13.7%
11,Cc1ccc(N=CNN=C(N)N)cc1,107%
12,COc1ccc(-n2nc(C(=O)NCC(=O)Nc3nc4cc(OC)ccc4s3)c3ccccc3c2=O)cc1,18.2%
13,COc1ccc(C2=Nn3c(nnc3-c3ccc(Cl)cc3N)SC2)cc1,110%
14,CCc1ccc(Nc2ncnc3c2cnn3-c2cccc(Br)c2)cc1,106%
15,Cn1nc(C(F)(F)F)cc1-c1cc(Cl)c(OCc2ccc(Cl)cc2)c(-c2ccc(Cl)c(C(F)(F)F)c2)c1O,7.08% (active)
16,COc1ccc(C2C3=C(COC3=O)N(CCO)c3cc(OC)c(OC)cc32)cc1 (stereo not given),106%
17,COc1ccc(Br)c2ccccc12,109%
18,Fc1cc(-c2nnc3sc(-c4ccc(Cl)cc4)nn23)c(Cl)cc1Cl,95.6%
19,COC(=O)C1(C)COP(=O)(NC23CC4CC(CC(C4)C2)C3)OC1 (stereo not given),102%
20,Clc1ccc(Nc2ncnc3c2sc2ncccc23)c(Cl)c1,50.8%
